# Laboratory results: PubChem BioAssay
# The source made the active and inactive calls. Unless noted, the rule behind the calls is not given here.
# How the values were obtained:
# [1] = system: Wnt5a (protein binding on small-molecule microarray); experiment: small molecules binding Wnt5a protein – biophysical, small-molecule microarray, 635/667 nm fluorescence, primary screen (AID 1142); settings: 635 nm fluorescence, higher = more signal;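 note: fluorescence read at 667 nm with signal to noise per printed feature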
# [2] = ATP-based viability of Huh7 replicon cells – cell-based, CellTiter-Glo luminescence, basal, 48 h, cytotoxicity control for HCV replication inhibitor project, primary screen (AID 1143); settings: higher = more signal, called active from +8 up or from −8 down;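 note: Huh7 hepatoma cells carrying a hepatitis C replication reporter with no stimulus; test concentration not given here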
# [3] = Pseudomonas biofilm growth suppression – PAO1 strain, BacTiter-Glo luminescence, LB-PBS, primary screen (AID 1144); settings: P. aeruginosa PAO1 biofilm, 12 h, higher = more signal
# [4] = basal CRE-LacZ reporter activity in PC12 – cell-based, unstimulated, primary screen (AID 1145); settings: no forskolin, luminescence, 4.5 h, higher = more signal, called active from +8 up or from −8 down
# [5] = forskolin-driven CRE-LacZ activity in PC12 – cell-based, CRE-LacZ reporter, forskolin-stimulated, primary screen (AID 1146); settings: luminescence, 4.5 h, higher = more signal, called active from +8 up or from −8 down;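 note: PC12 cells with 6xCRE LacZ reporter stimulated by forskolin 10 µM; beta-galactosidase reporter signal reflecting CREB driven transcription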
# [6] = target: Streptavidin (Streptomyces avidinii) (UniProt P22629); experiment: compounds binding control protein streptavidin – biophysical, small-molecule microarray, 635/667 nm fluorescence, artefact control for SMM compound annotation, primary screen (AID 1147); settings: higher = more signal;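 note: signal reflects streptavidin binding to arrayed compounds as a control protein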
# [7] = probe aInhba binding on compound microarray – biochemical, small-molecule microarray, 635/667 nm fluorescence, primary screen (AID 1148); settings: higher = more signal;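 note: score merges 667nm spot fluorescence with signal-to-noise for antibody binding to printed compounds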
# Torsin-1A (Homo sapiens) [8] = target: Torsin-1A (Homo sapiens) (UniProt O14656); experiment: TOR1A wild-type binding on microarray – cell lysate, small-molecule microarray, lysate, 635/667 nm, primary screen (AID 1149); settings: COS7 hTOR1A-WT lysate, 635 nm fluorescence, higher = more signal
# Torsin-1A (Homo sapiens) [9] = target: Torsin-1A (Homo sapiens) (UniProt O14656); experiment: torsin A mutant lysate binding on microarrays – cell lysate, small-molecule microarray, COS7 lysate, 635/667 nm fluorescence, primary screen (AID 1150); settings: COS7 hTOR1A mutant lysate, 635 nm fluorescence, higher = more signal;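 note: score pools 667 nm emission and signal to noise measuring lysate protein binding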
# [10] = system: Sonic hedgehog protein (Shh); experiment: Sonic hedgehog microarray binding compounds – biochemical, small-molecule microarray, 635/667 nm fluorescence, primary screen (AID 1151); settings: 635 nm fluorescence, higher = more signal;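 note: Shh protein binding to compounds spotted on small-molecule microarray slides; score combines spot fluorescence intensity with signal-to-noise across triplicate slides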
# Chain of Streptavidin (Streptomyces avidinii) (P22629 whole entry, looked up): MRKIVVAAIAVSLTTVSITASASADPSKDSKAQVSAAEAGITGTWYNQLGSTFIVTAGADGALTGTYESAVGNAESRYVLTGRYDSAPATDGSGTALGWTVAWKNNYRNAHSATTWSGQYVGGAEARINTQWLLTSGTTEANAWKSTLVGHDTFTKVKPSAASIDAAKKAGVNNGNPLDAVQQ
# Chain of Torsin-1A (Homo sapiens) (O14656 whole entry, looked up): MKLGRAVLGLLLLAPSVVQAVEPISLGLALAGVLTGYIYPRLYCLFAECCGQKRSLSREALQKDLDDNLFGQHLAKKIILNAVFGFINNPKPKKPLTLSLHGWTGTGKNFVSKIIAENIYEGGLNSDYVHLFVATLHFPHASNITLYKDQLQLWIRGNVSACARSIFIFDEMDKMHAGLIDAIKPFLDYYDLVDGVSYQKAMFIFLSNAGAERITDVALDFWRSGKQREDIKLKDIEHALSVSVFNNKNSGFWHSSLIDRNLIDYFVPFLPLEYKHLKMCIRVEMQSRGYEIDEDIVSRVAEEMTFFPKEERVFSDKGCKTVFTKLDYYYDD
SMILES,composite z-score [1],z-score [2],z-score [3],z-score [4],z-score [5],composite z-score [6],composite z-score [7],composite z-score (Torsin-1A (Homo sapiens) [8]),composite z-score (Torsin-1A (Homo sapiens) [9]),composite z-score [10]
C[C@H]1CC[C@@H](C(=O)O)N[C@@H]1c1cccc(N2CCCC2=O)c1,0.0767,0.0659 (inactive),-0.43 (inactive),-0.437 (inactive),-1.1 (inactive),-0.0712,-0.134,0.203,0.286,0.189
O=C1[C@H]2[C@H]3[C@H](O)[C@H](O)CC(=NO[C@@H]4O[C@H](CO)[C@@H](O)[C@H](O)[C@H]4O)[C@H]3CC[C@H]2C(=O)N1c1ccc(F)cc1F,0.0816,-1.9 (inactive),1.42 (inactive),-0.837 (inactive),-0.0522 (inactive),-0.695,-0.0774,0.835,0.189,-0.704
Cc1ccc(S(=O)(=O)N[C@@H]2COC(=O)CC=C[C@@H](C)[C@H](NS(=O)(=O)c3ccc(C)cc3)COC(=O)[C@H](C)NC(=O)CC=C[C@H]2C)cc1,-0.0175,0.218 (inactive),-0.88 (inactive),-0.38 (inactive),-0.863 (inactive),-0.508,-0.121,-0.0787,0.0835,0.427
CO[C@@H]1COC(=O)[C@H](COCc2ccccc2)NC(=O)CC=C[C@@H](C)[C@H](OC)COC(=O)[C@@H](C)NC(=O)CC=C[C@H]1C,-0.128,-0.0313 (inactive),0.104 (inactive),0.337 (inactive),-0.803 (inactive),-0.801,-0.179,1.53,0.544,1.92
CCOC(=O)[C@H](Cc1ccccc1)NC(=O)CCC1CC(OC(=O)NCc2ccc3c(c2)OCO3)CC2(CCCC(COC(=O)NCCc3ccc(Cl)cc3)O2)O1 (stereo not given in full),0.0468,-1.42 (inactive),-1.89 (inactive),-0.0696 (inactive),-0.71 (inactive),1.14,-0.0221,0.147,0.214,1.11
COC(OC)[C@@H](C)[C@H](OC)[C@@H](C)[C@H](OC)c1ccccc1,0.3,-0.609 (inactive),-1.32 (inactive),1.46 (inactive),0.0401 (inactive),-0.211,-0.321,0.237,-0.252,0.155
CC(CCN1CCCc2nc(C)c(C)cc21)=NO[C@H](C)c1cn([C@@H]2COC[C@H]2O)nn1,0.395,0.0307 (inactive),0.392 (inactive),-1.12 (inactive),-0.181 (inactive),0.764,0.0906,1.47,2.3,0.979
C[C@@H]1CC[C@H]2C(=O)O[C@@H](CN=[N+]=[N-])CN2[C@H]1c1ccc(Br)cc1,-0.0229,-3.67 (inactive),-0.608 (inactive),3.37 (inactive),-0.833 (inactive),0.414,-0.179,0.48,0.581,0.888
O=C1CCCC=C1C(O)C1CCCCC1 (stereo not given),-0.028,0.869 (inactive),0.993 (inactive),0.198 (inactive),0.85 (inactive),-0.234,-0.122,-0.19,0.44,0.628
COc1ccc(-c2cnnc(CCCn3ccnc3-c3ccccc3)n2)cc1,0.314,-4.68 (inactive),-0.459 (inactive),1.37 (inactive),-0.631 (inactive),0.22,-0.144,1.56,1.52,0.838
C#CCCCON=C1C[C@@H](O)[C@@H](O)[C@@H]2[C@@H]3C(=O)N(CC)C(=O)[C@@H]3CC[C@H]12,0.401,0.0934 (inactive),0.203 (inactive),0.252 (inactive),0.0606 (inactive),0.0761,-0.0986,0.259,0.937,0.275
CCCC[C@H]1CN2[C@@H](CC[C@@H](C)[C@@H]2c2ccc(Br)cc2)C(=O)O1,0.132,-1.44 (inactive),0.616 (inactive),0.755 (inactive),-0.0888 (inactive),0.426,-0.0494,0.836,0.716,0.456
C#CCCCON=C1C[C@@H](O)[C@@H](O)[C@@H]2[C@@H]3C(=O)N(C[C@@H]4CCCO4)C(=O)[C@@H]3CC[C@H]12,-0.0106,0.119 (inactive),0.428 (inactive),-0.564 (inactive),0.593 (inactive),0.66,-0.128,0.372,0.406,0.554
CCN1C(=O)[C@H]2[C@H]3[C@H](O)[C@H](O)CC(=NO[C@H](C)c4cn([C@@H]5COC[C@H]5O)nn4)[C@@H]3CC[C@H]2C1=O,0.0122,0.654 (inactive),-0.332 (inactive),0.0013 (inactive),0.446 (inactive),0.079,-0.0468,0.174,0.0806,0.0707
COC(=O)[C@@H]1CC[C@H](C)[C@@H](c2ccc(C)cc2)N1C(=O)c1ccc(C=NOC[C@@H](O)[C@H]2O[C@@H]3OC(C)(C)O[C@@H]3[C@H]2O)cc1,0.0258,0.48 (inactive),-0.0399 (inactive),9.08 (active),0.413 (inactive),0.54,0.31,0.215,0.277,0.241
COc1ccc(COC(=O)NN=C2C[C@@H](O)[C@@H](O)[C@@H]3[C@@H]4C(=O)N(C[C@@H]5CCCO5)C(=O)[C@@H]4CC[C@@H]23)cc1,0.0073,0.0894 (inactive),1.2 (inactive),0.338 (inactive),-0.959 (inactive),0.662,-0.15,1.2,1,0.0407
CC(=O)OC[C@H]1O[C@H](CC=NOC[C@@H](O)[C@H]2O[C@@H]3OC(C)(C)O[C@@H]3[C@H]2O)C=C[C@@H]1OC(C)=O,0.0795,0.165 (inactive),-0.0289 (inactive),-1.3 (inactive),-0.521 (inactive),0.168,-0.152,-0.197,0.071,-0.0919
CCOC(=O)[C@H](CC(C)C)NC(=O)CCC1CC(OC(=O)NCc2ccc3c(c2)OCO3)CC2(CCCC(COC(=O)NCCOc3ccccc3)O2)O1 (stereo not given in full),0.278,-0.705 (inactive),-0.393 (inactive),0.293 (inactive),0.179 (inactive),0.282,-0.0719,0.314,0.387,1.87
CC(C)(C)N1C(=O)[C@H]2[C@@H]3C(=CC[C@H]2C1=O)C(=O)[C@H]1O[C@H]1[C@H]3O,-0.264,-6.85 (inactive),0.652 (inactive),-0.748 (inactive),-3.08 (inactive),-0.5,-0.127,1.84,-0.0252,0.981
O=C1C2=CC[C@H]3C(=O)N(C4CCCCC4)C(=O)[C@H]3[C@H]2[C@H](O)[C@@H]2O[C@H]12,-0.272,-8.35 (active),-0.366 (inactive),17.1 (active),30.1 (active),-0.408,-0.183,-0.695,-0.53,-0.689
CCOC(=O)CCN1C(=O)[C@H]2[C@H]3[C@H](O)[C@H](O)CC(=NNC(=O)OCc4ccc(OC)cc4)[C@H]3CC[C@H]2C1=O,-0.169,-0.401 (inactive),0.136 (inactive),0.523 (inactive),-0.139 (inactive),-0.0807,-0.257,0.306,0.111,0.236
CCOC(=O)[C@H](Cc1ccccc1)NC(=O)CCC1CC(OC(=O)NCc2ccc3c(c2)OCO3)CC2(CCCC(COC(=O)NCCOC)O2)O1 (stereo not given in full),0.274,-3.06 (inactive),-0.212 (inactive),-0.256 (inactive),0.59 (inactive),0.91,-0.016,0.351,0.291,1.91
C=CC[C@@H]1C=C[C@H](ON=C[C@@H](NS(=O)(=O)c2ccc(C)cc2)[C@H](C)C=CCC(=O)OC)[C@@H](CO)O1,-0.116,0.182 (inactive),1.33 (inactive),0.848 (inactive),0.983 (inactive),-0.407,0.138,0.359,0.634,0.416
COC(=O)[C@@H]1CC[C@H](C)[C@@H](c2ccc(Br)cc2)N1C(=O)C(F)(F)F,-0.237,-0.322 (inactive),-0.69 (inactive),0.565 (inactive),-0.344 (inactive),-0.307,-0.0944,-0.179,-0.835,-0.14
